Measured values reported in PubChem BioAssay AID1159580 (chemical genetic matrix, 2015).
Out of some 5,500 compounds screened, about 2,000 (36%) were called active. Another 18% or so got no clear call; they are omitted. The list shows a part of the results. Unmarked numbers belong to inactive results. No stated cut-off is given here; in the data, active means normalized growth mostly below about 0.91 (no sharp cut-off); inconclusive means no clear call, values can overlap the other calls; inactive means mostly above about 0.92.

Test: chemical genetic growth profiling, strain panel (AID 1159580);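 further: tested at 20 µM; growth read once vehicle control cultures reached saturation at 30 °C; 1 = growth at the plate median or of vehicle wells; lower values mean less growth of the strain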
Details: S. cerevisiae deletion strains, growth OD

COc1ccc2nc3ccccc3c(N)c2c1
normalized growth (locus YAR019C, strain CDC15, hits give low values): 0.6 (active)
normalized growth (locus YBL105C, strain PKC1, hits give low values): 0.592 (active)
normalized growth (locus YBR135W, strain CKS1, hits give low values): 0.722 (active)
normalized growth (locus YBR136W, strain MEC1, hits give low values): 0.657 (active)
normalized growth (locus YBR160W, strain CDC28, hits give low values): 0.661 (active)
normalized growth (locus YDL017W, strain CDC7, hits give low values): 0.636 (active)
normalized growth (locus YDL028C, strain MPS1, hits give low values): 0.679 (active)
normalized growth (locus YDL108W, strain KIN28, hits give low values): 0.737 (active)
normalized growth (locus YDL214C, strain PRR2, hits give low values): 0.203 (active)
normalized growth (locus YDR052C, strain DBF4, hits give low values): 0.701 (active)
normalized growth (locus YDR054C, strain cdc34, hits give low values): 0.625 (active)
normalized growth (locus YDR477W, strain SNF1, hits give low values): 0.198 (active)
normalized growth (locus YER123W, strain YCK3, hits give low values): 0.195 (active)
normalized growth (locus YER133W, strain GLC7, hits give low values): 0.215 (active)
normalized growth (locus YFL029C, strain CAK1, hits give low values): 0.579 (active)
normalized growth (locus YFR003C, strain YPI1, hits give low values): 0.652 (active)
normalized growth (locus YFR019W, strain FAB1, hits give low values): 0.208 (active)
normalized growth (locus YGR040W, strain KSS1, hits give low values): 0.21 (active)
normalized growth (locus YGR052W, strain FMP48, hits give low values): 0.235 (active)
normalized growth (locus YGR092W, strain DBF2, hits give low values): 0.227 (active)
normalized growth (locus YHR030C, strain SLT2, hits give low values): 0.188 (active)
normalized growth (locus YHR079C, strain IRE1, hits give low values): 0.206 (active)
normalized growth (locus YHR082C, strain KSP1, hits give low values): 0.27 (active)
normalized growth (locus YHR205W, strain SCH9, hits give low values): 0.151 (active)
normalized growth (locus YIL147C, strain SLN1, hits give low values): 0.63 (active)
normalized growth (locus YJL095W, strain BCK1, hits give low values): 0.227 (active)
normalized growth (locus YJL157C, strain FAR1, hits give low values): 0.176 (active)
normalized growth (locus YJR016C, strain ILV3, hits give low values): 0.699 (active)
normalized growth (locus YJR066W, strain TOR1 (second series), hits give low values): 0.246 (active)
normalized growth (locus YJR066W, strain TOR1, hits give low values): 0.233 (active)
normalized growth (locus YKL048C, strain ELM1, hits give low values): 0.264 (active)
normalized growth (locus YKL067W, strain YNK1, hits give low values): 0.19 (active)
normalized growth (locus YKL101W, strain HSL1, hits give low values): 0.193 (active)
normalized growth (locus YKL193C, strain SDS22, hits give low values): 0.659 (active)
normalized growth (locus YKL203C, strain TOR2, hits give low values): 0.204 (active)
normalized growth (locus YLR113W, strain HOG1, hits give low values): 0.257 (active)
normalized growth (locus YLR133W, strain CKI1, hits give low values): 0.199 (active)
normalized growth (locus YLR403W, strain SFP1, hits give low values): 0.11 (active)
normalized growth (locus YML070W, strain DAK1, hits give low values): 0.207 (active)
normalized growth (locus YMR001C, strain CDC5, hits give low values): 0.667 (active)
normalized growth (locus YMR205C, strain PFK2 (second series), hits give low values): 0.258 (active)
normalized growth (locus YMR277W, strain FCP1, hits give low values): 0.648 (active)
normalized growth (locus YNL006W, strain LST8, hits give low values): 0.611 (active)
normalized growth (locus YNL020C, strain ARK1, hits give low values): 0.196 (active)
normalized growth (locus YNL161W, strain CBK1, hits give low values): 0.525 (active)
normalized growth (locus YNL183C, strain NPR1, hits give low values): 0.283 (active)
normalized growth (locus YNL207W, strain RIO2, hits give low values): 0.645 (active)
normalized growth (locus YNL222W, strain SSU72, hits give low values): 0.638 (active)
normalized growth (locus YNL307C, strain MCK1 (second series), hits give low values): 0.202 (active)
normalized growth (locus YOL078W, strain AVO1, hits give low values): 0.689 (active)
normalized growth (locus YOL136C, strain PFK27, hits give low values): 0.205 (active)
normalized growth (locus YOR061W, strain CKA2, hits give low values): 0.186 (active)
normalized growth (locus YOR119C, strain RIO1, hits give low values): 0.221 (active)
normalized growth (locus YOR231W, strain MKK1, hits give low values): 0.225 (active)
normalized growth (locus YOR329C, strain SCD5, hits give low values): 0.607 (active)
normalized growth (locus YPL031C, strain PHO85, hits give low values): 0.214 (active)
normalized growth (locus YPL153C, strain RAD53, hits give low values): 0.216 (active)
normalized growth (locus YPL204W, strain HRR25, hits give low values): 0.198 (active)
normalized growth (locus YPL209C, strain IPL1, hits give low values): 0.624 (active)
normalized growth (locus YPL256C, strain CLN2, hits give low values): 0.252 (active)
normalized growth (locus YPR025C, strain CCL1, hits give low values): 0.637 (active)
normalized growth (locus YPR106W, strain ISR1, hits give low values): 0.679 (active)
normalized growth (locus YPR111W, strain DBF20, hits give low values): 1
normalized growth (strain NNK1, hits give low values): 0.537 (active)
normalized growth (strain TSCII, hits give low values): 0.58 (active)
